Shown are actives, neighbours in structure and some others; about 11% of the full set was active somewhere.
ALDH1A1 block – blocks purified human ALDH1A1 activity; 220,000 tested, 7.3% active; Purified ALDH1A1, NADH fluorescence, propionaldehyde substrate; Potency, µM (doses to about 75.3 µM), inactives show top-dose activity, negative = inhibition, most hits filed as inhibitors; active means well fitted inhibition curve with a large enough effect, not every such curve was filed as active; inconclusive means small, poorly fitted or top-dose-only effect, or another doubt; inactive means no such curve, though single readings can be large or run the other way;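 further: potency means the concentration at half of the fitted maximal effect; plate controls were no enzyme wells and a reference inhibitor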
Target sequence (P00352 whole entry, looked up): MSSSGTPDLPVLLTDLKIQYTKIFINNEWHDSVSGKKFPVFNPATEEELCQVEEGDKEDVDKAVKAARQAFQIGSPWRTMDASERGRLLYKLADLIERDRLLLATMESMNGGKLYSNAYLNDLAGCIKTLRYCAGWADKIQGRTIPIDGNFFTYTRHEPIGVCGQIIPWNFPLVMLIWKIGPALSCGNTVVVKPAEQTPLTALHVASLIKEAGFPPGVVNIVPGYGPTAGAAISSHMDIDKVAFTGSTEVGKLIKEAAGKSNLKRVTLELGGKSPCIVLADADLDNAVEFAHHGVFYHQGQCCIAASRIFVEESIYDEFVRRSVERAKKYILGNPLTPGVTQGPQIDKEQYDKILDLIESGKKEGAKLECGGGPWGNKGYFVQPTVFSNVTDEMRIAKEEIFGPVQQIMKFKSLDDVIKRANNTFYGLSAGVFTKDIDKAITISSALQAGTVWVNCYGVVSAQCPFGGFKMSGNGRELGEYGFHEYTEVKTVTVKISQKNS
CBFb-RUNX1 inh – CBF-beta/RUNX1 interaction disruption. Potency, µM (titrated, usually from 59.8 µM), for the others: at the top dose activity, negative = inhibition, actives largely listed as inhibitors. 230,000 tested, under 10 active. AlphaScreen CBFb-His/RUNX1-biotin binding, biochemical. AID 1477. Q01196+Q13951; further: % of control where 0% means no effect
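CBFb-His/RUNX1-biotin, 30 nM each, preincubated 20 min RT; compound 15 min RT; Ni + streptavidin beads 50 ng each, 90 min RT; AlphaScreen read.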
PNC inhibitor – blocks assembly of the perinucleolar compartment. AID 2417. 140,000 tested, 3.1% active. PC3M PTB-GFP, PNC prevalence imaging, 16 h; hits give low values. activity change (PNC), negative = inhibition, % at 10 µM;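 active means readout at or below -70, meaning at least 70% loss of cells showing the perinucleolar compartment, a nuclear body marking cancer cells; inconclusive means readout between -30 and a set limit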;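 further: plate controls were DMSO wells for no effect and camptothecin positive control wells for full effect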
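PC3M cells stably expressing PTB-GFP, 750–1000 cells/well, treated 16 h at 37 °C with compound (23 nl of library stock), in duplicate. After paraformaldehyde fixation and Hoechst stain, imaged at 20x; PNC prevalence scored by image analysis.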
HttQ103 aggreg – reduces HttQ103-GFP aggregates in PC12 cells; 220,000 tested, 1.1% active; PC12 HttQ103-GFP aggregates, Acumen cytometry, 40 h; Potency, µM (top dose mostly 46.1 µM), without a hit: at the highest dose activity change, negative = inhibition, hits mostly inhibitors; further: potency means the concentration at half of the fitted maximal effect; on the % scale 0 is the no-effect control and ±100 the full control effect; nearly all actives have a fitted effect of over 60% in size
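PC12 cells stably carrying ecdysone-inducible HTT exon 1 Q103–GFP were induced with tebufenozide (100 nM final) and treated with library compounds in titration. GFP aggregates in lysates were counted by laser scanning cytometry.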
HTT ATP protect – cytoprotection in Huntington HTT-Q103 PC12 cell model. PC12 HTT-Q103 induced, cytoprotection, ATP luminescence, 40 h. Potency, µM (highest dose often 56.4 µM), for inactives: cytoprotection (ATP increase), hits mostly activators. 230,000 tested, 0.14% active; further: potency means the concentration at half of the fitted maximal effect; % of control where 0% means no effect; nearly all actives have a fitted effect of over 45% in size
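Stable PC12 Q103-GFP cells in serum-supplemented, phenol red-free DMEM; induction by tebufenozide at 100 nM final; compound dose series; cell viability quantified luminescently from ATP.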
HPGD block – blocks human HPGD enzyme activity; P15428; purified HPGD, NADH fluorescence kinetic, PGE2 substrate; Potency, µM, inactives show top-dose activity change, negative = inhibition, usual class: inhibitors; 150,000 tested, 4.3% active; AID 894; active means well fitted inhibition curve with a large enough effect, not every such curve was filed as active; inconclusive means small, poorly fitted or top-dose-only effect, or another doubt; inactive means no such curve, though single readings can be large or run the other way; further: potency means the concentration at half of the fitted maximal effect; on the % scale 0 is the no-effect control and ±100 the full control effect
Target sequence (P15428 whole entry, looked up): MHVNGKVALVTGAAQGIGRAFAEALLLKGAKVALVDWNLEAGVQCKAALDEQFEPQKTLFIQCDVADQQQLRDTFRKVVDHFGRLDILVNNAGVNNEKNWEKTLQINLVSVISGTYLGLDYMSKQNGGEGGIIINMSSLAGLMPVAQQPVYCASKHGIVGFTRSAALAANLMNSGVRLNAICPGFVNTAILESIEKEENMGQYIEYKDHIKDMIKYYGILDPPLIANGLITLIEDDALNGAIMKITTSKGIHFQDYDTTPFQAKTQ
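20 nM HPGD preincubated 15 min at room temperature with compound in 50 mM Tris-HCl pH 8, 0.01% Tween 20. Started with 1 mM NAD+ and 30 uM prostaglandin E2; NADH fluorescence (360/450 nm) read 5 times over 30-s intervals, last minus first.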
Active calls of the source: *; ? = inconclusive; . = not tested or not shown; ! = not active in a repeat; [ ] = dose if it differs, or a comment. Unless noted, the call rests on the fitted dose curve; in most records, active means well fitted curve in the direction sought with a large enough effect; inconclusive means small, poorly fitted or top-dose-only effect, or another doubt; inactive means no such curve, though single readings can be large; an effect the other way counts as inactive or inconclusive.

SMILES	ALDH1A1 block	CBFb-RUNX1 inh	PNC inhibitor	HttQ103 aggreg	HTT ATP protect	HPGD block
Oc1ccc(Br)cc1-c1ccn[nH]1	0%	2%	-17	-11%	.	-21%
CCOc1ccc(C(C)NC(=O)C2CCC2)cc1 (centres undefined)	-1%	-13%	21	-2%	6%[0.074 µM]	25µM*
COc1ccc(C2=Nn3c(nnc3-c3ccccc3O)SC2)cc1OC	.	13%	.	.	.	.
Cc1cc(C(=O)NCc2cccnc2)no1	5%	3%	45	-9%	13%	-9%
CCC(=O)Nc1sc2c(c1C#N)CCC2	-6%	-19%	.	2%	-40%	.
O=C(NCc1ccc2c(c1)OCO2)c1cccc(C(=O)NCc2ccc3c(c2)OCO3)c1	-8%	-8%	8	14%	-31%	-15%
CCOC(=O)COc1ccc2ccccc2c1/C=C/[N+](=O)[O-]	13µM*	-7%	-10	5%	28%[10 µM]	3.5µM*
O=C(O)CCCN1C(=O)/C(=C\c2ccc(-c3nc4ccccc4s3)o2)SC1=S	.	?	.	18%[9.22 µM]	13%[10 µM]	.
CCOC(=O)CN1C(=O)C(O)(C2CCc3ccccc3C2=O)c2ccccc21 (centres undefined)	3.2µM*	7%	3	4%	-16%[0.074 µM]	2%
Cc1ccc(-n2c(SCC(=O)NCC3CCCO3)nc3c(c2=O)SCC3)cc1 (centres undefined)	25µM*	0%	-7	5%	-4%	-27%
CC(C)(C)C(=O)CNS(=O)(=O)c1ccc(S(=O)(=O)NC2CCCC2)cc1	?	12%	-82*	-21%	-10%[10 µM]	-2%
O=C(Nc1cccc(F)c1)N1CCCC2(CCNCC2)C1	16%	.	.	.	-6%	-10%
CCOC(=O)CSc1nc2cc3c(cc2cc1C#N)OCO3	-2%	5%	-127*	6%	-22%[10 µM]	-12%
O=C(CCC1CCCCC1)NCc1cccs1	-7%	14%	2	0%	0%	10µM*
O=S(=O)(NCC1CCCO1)c1ccc(S(=O)(=O)N2CCCC2)cc1 (centres undefined)	?	3%	-9	-15%	2%	-1%
CCn1c(=O)cc(OCC(=O)N(C)C2CCCCC2)c2ccccc21	20µM*	2%	-19	30%	30%[10 µM]	-10%
CCc1ccc2[nH]c(=O)c(CN(Cc3ccccc3)Cc3nnnn3Cc3ccco3)cc2c1	13µM*	?	?	-1%	-20%[10 µM]	-25%
N#C/C(=C/c1ccc(-c2ccc(Br)cc2)o1)C(=O)NC1CCCCC1	1.1µM*	15%	41	-3%	25%[10 µM]	-15%
CC1=C(C(=O)N2CCN(c3cc(C)ccc3C)CC2)C2(CCC(C)CC2)OC1=O (centres undefined)	2%	7%[2.36 µM]	32	-12%	.	-14%
O=c1c2c3c(sc2nc(NCCO)n1CCc1ccccc1)CCCCC3	?	-13%	-28	-17%	13%[10 µM]	-16%
COc1ccc(-n2c(C)nc3c(cnn3-c3ccc(C)cc3)c2=O)cc1	-4%	-5%	.	-26%	-39%	.
COCCNC(=O)CSc1nc2nc(C)cc(C)n2n1	-9%	3%	-17	11%	1%	20µM*
c1ccc(CSc2nc3ccccc3[nH]2)cc1	.	6%	.	-7%[9.22 µM]	-30%[10 µM]	.
CC(C)(C)NC(=O)c1cccc(NC(=O)c2ccc(NC(=O)c3ccco3)cc2)c1	-13%	2%	?	3%	-19%	-13%
Clc1ccc2c(c1)C(N1CCNCC1)=Nc1ccccc1O2	-6%	12%	-9	4%	0.35µM*!	-16%
SMILES	ALDH1A1 block	CBFb-RUNX1 inh	PNC inhibitor	HttQ103 aggreg	HTT ATP protect	HPGD block
COc1ccc(OCc2nnc3n2N=C(c2ccc(C)cc2)CS3)cc1	?	-9%	?	-1%	-8%	-21%
Cc1nc(CCNS(=O)(=O)c2cccnc2)cs1	.	11%	.	4%[9.22 µM]	1%[10 µM]	.
O=C(CSc1nc2ccccc2c(=O)[nH]1)c1ccc(O)c(O)c1	?	-16%	?	-17%	-3%	16µM*
N#Cc1c(SCC(=O)OCc2ccccc2)nsc1SCC(=O)OCc1ccccc1	-5%	25%	-101*	15%[9.22 µM]	-3%	-7%
CCOc1cc(/C=N/NC(=O)c2nn(C)cc2Br)ccc1OCc1ccccc1Cl	2%	13%	-112*	?	.	-29%
CC(CN(C)Cc1ccccc1)OC(=O)c1ccc2c(c1)OCCO2 (centres undefined)	14%	13%	-2	-1%	2%[10 µM]	-6%
C=CCn1c(C)c(C(C)=O)c(SC)nc1=S	-1%	1%	-84*	19%	5%	-11%
Cc1ccc(NC(=S)NNc2ncc(C(F)(F)F)cc2Cl)c(C)c1	?	-4%	7	?	17%	-16%
Fc1ccc(CN2CCCCCC2)c(F)c1	-11%	6%	-30	13%	-5%[10 µM]	-8%
C/C(=N\Nc1cccc(C(F)(F)F)c1)c1ccc(O)cc1	20µM*	7%	.	0%	-37%	.
Cc1nnc(NC(=O)c2ccc3c(c2)C(=O)N(CC2CCCO2)C3=O)s1 (centres undefined)	?	2%	-90*	-2%	-9%	-2%
Cc1cc(O)c(C=O)c2c1C(=O)Oc1c(COC(=O)/C=C/C(=O)O)c(O)c(C(=O)O)c(C)c1O2	4.5µM*	.	.	.	.	1.4µM*
COc1ccc2o/c(=N/NC(=S)Nc3ccccc3)c(C(N)=O)cc2c1	14%	2%	3	2%	1%[10 µM]	-11%
CC1(C)Cn2c(nnc2-c2cccc(O)c2)S1	?	-1%	39	-1%	3%	16µM*
CC[C@H](NC(=O)c1c(C)c(-c2ccccc2)nc2ccccc12)c1ccccc1	5µM*	-4%	.	26%[9.22 µM]	-4%[10 µM]	-30%
COc1cc(C(=O)NC(=S)Nc2ccc(N3CCCC3)cc2)cc(OC)c1OC	28µM*	.	28	18%	17%[10 µM]	.
CCN(CC)c1ccc(/C=C(\C#N)C(=O)c2ccc(Br)cc2)cc1	11µM*	?	-20	-4%	-3%[10 µM]	-12%
CCC[C@@H]1C[C@@]1(CCC)C(NC(=O)c1ccco1)c1ccc(Cl)cc1 (some centres undefined)	0%	21%	.	.	6%	-14%
CC(=O)[C@]1(O)Cc2c(O)c3c(c(O)c2[C@@H](O[C@H]2C[C@H](N)[C@H](O)[C@H](C)O2)C1)C(=O)c1ccccc1C3=O	?	1%	.	0.63µM*	-97%	-15%
Cn1c(=O)c(-c2cc(F)cc(F)c2)nc2cncnc21	-1%	.	.	.	8%	.
COCc1cc(O)c(O)c(O)c1-c1c(COC)cc(O)c(O)c1O	?	.	.	.	-62%	.

From PubChem BioAssay
